Experimental data: the supplement of paper PMC10849652
The full data set covers some 7,900 targets. This sample favours those with a hit. About 0.6% of all pairs of compound and target were hits.

These targets were tested with CC[C@H](C)N1C=C(C2=C(C=C(C=C21)C3=CN=C(C=C3)N4CCNCC4)C(=O)NCC5=C(C=C(NC5=O)C)C)C (assay: log2 fold change, soluble protein after heating vs DMSO (PISA); higher = thermal stabilisation; K562 cells, 10 uM, 30 min; active = over 0.2 and 3.5 SD of the protein, either way, in both replicates (recomputed)).
Summary of the method: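 Quantification of soluble protein used TMTpro 16plex LC-MS/MS, with channel sums equalised. Samples were the supernatant after 21,000xg for 90 min of pooled aliquots from K562 cells (2×10^6 cells/mL) treated with 10 μM compound for 30 min, heated for 3 min over 48°C-58°C, and extracted in PBS with 0.5% NP-40 at 4°C. Values, from duplicates, describe thermal stability against control samples on a log2 fold-change scale.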

Sequence of UniProt Q9NRP0 (Q9NRP0 whole entry, looked up): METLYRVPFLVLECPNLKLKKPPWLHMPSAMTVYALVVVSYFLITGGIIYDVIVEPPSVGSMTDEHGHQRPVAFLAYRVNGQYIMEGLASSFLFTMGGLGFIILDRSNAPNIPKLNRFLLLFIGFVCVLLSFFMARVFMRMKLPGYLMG
Sequence of UniProt O00567 (O00567 whole entry, looked up): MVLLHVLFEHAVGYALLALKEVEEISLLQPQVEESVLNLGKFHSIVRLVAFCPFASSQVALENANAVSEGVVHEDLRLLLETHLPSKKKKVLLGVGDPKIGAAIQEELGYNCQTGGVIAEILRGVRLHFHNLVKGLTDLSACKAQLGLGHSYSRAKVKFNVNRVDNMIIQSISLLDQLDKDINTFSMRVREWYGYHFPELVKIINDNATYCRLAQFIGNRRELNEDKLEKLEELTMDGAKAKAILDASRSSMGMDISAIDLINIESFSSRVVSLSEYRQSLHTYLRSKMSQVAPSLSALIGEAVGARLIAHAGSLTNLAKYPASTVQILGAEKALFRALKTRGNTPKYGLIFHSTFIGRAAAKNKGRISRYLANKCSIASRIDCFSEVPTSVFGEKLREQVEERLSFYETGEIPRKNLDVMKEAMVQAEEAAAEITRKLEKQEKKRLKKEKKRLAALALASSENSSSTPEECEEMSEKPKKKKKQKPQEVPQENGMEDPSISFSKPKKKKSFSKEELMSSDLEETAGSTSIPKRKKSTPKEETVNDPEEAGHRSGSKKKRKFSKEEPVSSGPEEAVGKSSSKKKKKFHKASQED
Sequence of UniProt Q13423 (Q13423 whole entry, looked up): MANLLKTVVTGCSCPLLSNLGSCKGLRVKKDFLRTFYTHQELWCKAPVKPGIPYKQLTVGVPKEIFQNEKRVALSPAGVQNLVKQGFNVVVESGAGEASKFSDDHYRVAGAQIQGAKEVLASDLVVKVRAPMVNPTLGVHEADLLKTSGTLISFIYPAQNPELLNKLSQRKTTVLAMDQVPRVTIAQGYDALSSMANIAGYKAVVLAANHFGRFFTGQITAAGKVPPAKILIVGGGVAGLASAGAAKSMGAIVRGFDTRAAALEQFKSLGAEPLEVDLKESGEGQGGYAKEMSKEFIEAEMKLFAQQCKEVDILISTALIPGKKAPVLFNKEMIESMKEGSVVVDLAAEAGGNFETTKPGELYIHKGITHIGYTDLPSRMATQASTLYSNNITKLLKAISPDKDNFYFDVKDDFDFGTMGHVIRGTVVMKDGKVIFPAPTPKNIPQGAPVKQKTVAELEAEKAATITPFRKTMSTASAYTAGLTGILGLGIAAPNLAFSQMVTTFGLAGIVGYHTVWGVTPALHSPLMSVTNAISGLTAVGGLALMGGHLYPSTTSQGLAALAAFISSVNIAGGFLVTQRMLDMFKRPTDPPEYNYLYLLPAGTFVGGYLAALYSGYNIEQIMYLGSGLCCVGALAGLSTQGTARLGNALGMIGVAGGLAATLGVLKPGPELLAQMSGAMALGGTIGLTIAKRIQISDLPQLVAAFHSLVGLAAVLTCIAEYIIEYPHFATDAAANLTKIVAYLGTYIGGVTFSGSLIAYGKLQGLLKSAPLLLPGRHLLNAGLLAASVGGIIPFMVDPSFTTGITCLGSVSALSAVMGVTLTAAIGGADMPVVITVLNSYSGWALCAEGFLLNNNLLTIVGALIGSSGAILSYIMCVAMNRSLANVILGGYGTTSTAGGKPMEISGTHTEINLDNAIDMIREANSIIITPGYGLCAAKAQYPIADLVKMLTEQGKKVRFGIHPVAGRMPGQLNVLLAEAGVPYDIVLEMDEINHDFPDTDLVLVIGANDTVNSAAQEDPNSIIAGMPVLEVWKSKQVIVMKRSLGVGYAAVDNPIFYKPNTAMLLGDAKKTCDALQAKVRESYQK
Sequence of UniProt Q9H3P2 (Q9H3P2 whole entry, looked up): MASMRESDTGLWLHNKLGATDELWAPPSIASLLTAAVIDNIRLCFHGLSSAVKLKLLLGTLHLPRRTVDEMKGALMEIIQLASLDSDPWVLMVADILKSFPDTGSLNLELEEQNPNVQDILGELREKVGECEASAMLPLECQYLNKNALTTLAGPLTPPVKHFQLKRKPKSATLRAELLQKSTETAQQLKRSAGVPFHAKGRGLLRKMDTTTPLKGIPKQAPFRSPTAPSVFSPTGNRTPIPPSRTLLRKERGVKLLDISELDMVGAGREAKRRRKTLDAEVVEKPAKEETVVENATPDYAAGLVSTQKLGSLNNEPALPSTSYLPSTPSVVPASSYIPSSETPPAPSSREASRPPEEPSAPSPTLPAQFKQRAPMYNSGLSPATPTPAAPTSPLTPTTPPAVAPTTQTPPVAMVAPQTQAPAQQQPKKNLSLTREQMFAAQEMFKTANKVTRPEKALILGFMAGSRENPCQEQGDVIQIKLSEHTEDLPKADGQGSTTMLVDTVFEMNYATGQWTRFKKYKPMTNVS
Sequence of UniProt O75251 (O75251 whole entry, looked up): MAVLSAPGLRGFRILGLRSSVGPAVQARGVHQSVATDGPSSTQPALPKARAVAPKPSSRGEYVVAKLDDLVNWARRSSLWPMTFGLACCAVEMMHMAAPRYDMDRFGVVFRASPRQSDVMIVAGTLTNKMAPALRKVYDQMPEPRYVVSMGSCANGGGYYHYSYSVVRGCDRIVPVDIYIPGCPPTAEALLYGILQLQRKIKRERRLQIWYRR
Sequence of UniProt Q9H8H0 (Q9H8H0 whole entry, looked up): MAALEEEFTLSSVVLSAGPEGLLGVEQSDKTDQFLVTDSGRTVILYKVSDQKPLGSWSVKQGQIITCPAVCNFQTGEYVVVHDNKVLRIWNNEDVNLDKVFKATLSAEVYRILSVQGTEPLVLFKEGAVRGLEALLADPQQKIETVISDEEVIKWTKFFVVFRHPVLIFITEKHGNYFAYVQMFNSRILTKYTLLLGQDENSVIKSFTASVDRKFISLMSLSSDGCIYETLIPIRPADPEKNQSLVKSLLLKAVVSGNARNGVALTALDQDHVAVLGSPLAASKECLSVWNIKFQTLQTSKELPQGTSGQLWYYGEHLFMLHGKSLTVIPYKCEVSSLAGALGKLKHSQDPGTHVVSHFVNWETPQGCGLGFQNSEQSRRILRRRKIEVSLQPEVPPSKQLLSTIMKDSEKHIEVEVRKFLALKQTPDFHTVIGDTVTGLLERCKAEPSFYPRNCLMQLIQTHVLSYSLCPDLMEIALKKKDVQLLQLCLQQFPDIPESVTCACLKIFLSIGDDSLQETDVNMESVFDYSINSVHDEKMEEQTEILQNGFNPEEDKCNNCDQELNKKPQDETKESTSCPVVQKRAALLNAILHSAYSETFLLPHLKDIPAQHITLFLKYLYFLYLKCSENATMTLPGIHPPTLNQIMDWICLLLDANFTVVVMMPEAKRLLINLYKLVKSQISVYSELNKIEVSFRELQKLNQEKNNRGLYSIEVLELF
Sequence of UniProt P49116 (P49116 whole entry, looked up): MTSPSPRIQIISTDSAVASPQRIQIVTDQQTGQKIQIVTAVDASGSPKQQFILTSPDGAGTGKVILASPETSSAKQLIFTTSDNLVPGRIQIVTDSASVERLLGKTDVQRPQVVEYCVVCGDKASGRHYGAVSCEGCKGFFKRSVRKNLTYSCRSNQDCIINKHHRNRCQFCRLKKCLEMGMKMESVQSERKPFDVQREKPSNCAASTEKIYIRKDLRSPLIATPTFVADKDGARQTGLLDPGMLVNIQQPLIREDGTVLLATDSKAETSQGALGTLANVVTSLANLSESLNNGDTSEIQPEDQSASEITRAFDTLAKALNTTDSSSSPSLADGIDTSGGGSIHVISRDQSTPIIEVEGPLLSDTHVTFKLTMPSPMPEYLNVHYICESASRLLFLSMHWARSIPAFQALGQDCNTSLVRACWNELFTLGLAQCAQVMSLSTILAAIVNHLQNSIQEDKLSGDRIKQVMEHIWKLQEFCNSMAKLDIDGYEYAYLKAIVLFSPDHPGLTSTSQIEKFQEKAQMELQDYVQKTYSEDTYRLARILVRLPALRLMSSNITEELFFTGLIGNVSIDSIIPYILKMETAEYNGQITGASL
Sequence of UniProt Q12986 (Q12986 whole entry, looked up): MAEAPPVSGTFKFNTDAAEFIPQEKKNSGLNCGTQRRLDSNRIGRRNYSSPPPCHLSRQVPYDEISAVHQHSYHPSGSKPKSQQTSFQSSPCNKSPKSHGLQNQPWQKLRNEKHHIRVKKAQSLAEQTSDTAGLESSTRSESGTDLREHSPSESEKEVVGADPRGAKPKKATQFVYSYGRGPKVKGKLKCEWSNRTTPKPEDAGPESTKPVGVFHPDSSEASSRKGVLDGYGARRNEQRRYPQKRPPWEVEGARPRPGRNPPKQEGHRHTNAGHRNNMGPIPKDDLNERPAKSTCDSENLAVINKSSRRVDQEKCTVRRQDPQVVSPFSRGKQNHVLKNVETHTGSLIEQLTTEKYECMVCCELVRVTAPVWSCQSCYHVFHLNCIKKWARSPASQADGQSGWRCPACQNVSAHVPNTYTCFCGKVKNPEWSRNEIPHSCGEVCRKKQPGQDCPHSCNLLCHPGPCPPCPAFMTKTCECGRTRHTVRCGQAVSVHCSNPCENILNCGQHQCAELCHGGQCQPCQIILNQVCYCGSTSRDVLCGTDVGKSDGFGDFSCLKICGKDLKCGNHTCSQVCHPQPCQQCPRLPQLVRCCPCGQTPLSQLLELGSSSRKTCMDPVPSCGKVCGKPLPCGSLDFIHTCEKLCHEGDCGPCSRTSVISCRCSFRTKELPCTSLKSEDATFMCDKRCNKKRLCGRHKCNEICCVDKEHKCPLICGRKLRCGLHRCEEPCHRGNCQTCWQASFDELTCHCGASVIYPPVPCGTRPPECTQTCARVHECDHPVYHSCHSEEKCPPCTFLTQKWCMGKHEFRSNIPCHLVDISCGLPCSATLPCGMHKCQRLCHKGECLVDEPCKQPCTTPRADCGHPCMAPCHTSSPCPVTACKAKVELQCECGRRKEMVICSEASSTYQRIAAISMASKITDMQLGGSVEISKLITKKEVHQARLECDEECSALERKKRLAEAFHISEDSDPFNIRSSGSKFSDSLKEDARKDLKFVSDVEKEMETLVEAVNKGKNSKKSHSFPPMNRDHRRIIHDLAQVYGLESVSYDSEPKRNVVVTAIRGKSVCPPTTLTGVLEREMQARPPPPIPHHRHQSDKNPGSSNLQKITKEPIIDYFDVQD

log2 fold change, inactive:
NELFB isoform 2 (UniProt Q8WX92) 0.118
MRPL50 (UniProt Q8N5N7) -0.063
MRPL46 (UniProt Q9H2W6) 0.034
NOP56 (UniProt O00567) 0.034
MTHFS (UniProt P49914) 0.034
MKNK1 (UniProt Q9BUB5) -0.025
NMNAT1 (UniProt Q9HAN9) -0.007
MT-ATP6 (UniProt P00846) -0.057
NFATC3 (UniProt Q12968) 0.073
NELFA (UniProt Q9H3P2) 0.341
OSTM1 (UniProt Q86WC4) 0.058
NDUFS8 (UniProt O00217) -0.005
MITD1 (UniProt Q8WV92) 0.077
NFX1 (UniProt Q12986) -0.001
NBN (UniProt O60934) 0.031
NDUFS7 (UniProt O75251) 0.003
NA, A0A096LPI6 -0.056
NSMCE2 (UniProt Q96MF7) -0.003
NIPSNAP2 (UniProt O75323) -0.003
MRPS10 (UniProt P82664) 0.088
NNT (UniProt Q13423) 0.036
NEU1 (UniProt Q99519) 0.059
NOL11 (UniProt Q9H8H0) -0.025
MRPS25 (UniProt P82663) 0.145
MRPS5 (UniProt P82675) 0.181
NMT2 (UniProt O60551) 0.039
NEDD4L (UniProt Q96PU5) 0.03
NR2C2 isoform 2 (UniProt P49116) 0.055
P4HA2 (UniProt O15460) -0.006
OSTC (UniProt Q9NRP0) 0.011
NFATC2 (UniProt Q13469) 0.19
PAFAH1B2 (UniProt P68402) 0.036
NA, A0A0B4J2A0 0.008
OXSM (UniProt Q9NWU1) -0.022
NDUFA12 (UniProt Q9UI09) 0.081
NOP58 (UniProt Q9Y2X3) 0.057
MSTO1 (UniProt Q9BUK6) 0.046
MRPS27 isoform 2 (UniProt Q92552) 0.132
MYL12B (UniProt O14950) 0.06
